# Rows were chosen to be rich in hits. Some 2.8% of all compounds tested hit in one or more screens of this group.
# ATXN2 expr inh: reduces ATXN2 reporter expression in HEK-293 cells; Potency, µM (highest dose often 57 µM), for the others: at the highest dose activity change, negative = inhibition, most hits filed as inhibitors; HEK-293 ATXN2-luciferase reporter, luminescence, 24 h; actives 0.72% (n = 360,000); further: on the % scale 0 is the no-effect control and ±100 the full control effect; nearly all actives have a fitted effect of over 55% in size
#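 ATXN2-luciferase reporter cells (luciferase flanked by upstream and downstream ATXN2 gene portions) were treated 24 h at 37 °C with compounds at up to 57 uM. SteadyGlo luminescence gave expression; GF-AFC fluorescence gave viability.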
# TGFb inhibitor: blocks TGF-b signaling. HepG2 CAGA-GFP TGF-b/SMAD3 reporter, GFP fluorescence, 18 h; TGF-beta stimulated, 500 pg/mL final. Potency, µM (top dose mostly 46.1 µM), for inactives: at the top dose activity, negative = inhibition, actives largely listed as inhibitors. actives 1.2% (n = 410,000); further: on the % scale 0 is the no-effect control and ±100 the full control effect; nearly all actives have a fitted effect of over 65% in size
#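 First, reporter cells (HEPG2 CAGA-GFP) rested 2 h at 37 degrees C. Next, compounds were pinned in and TGF-beta added to 500 pg/mL final. After 18 h, GFP was imaged per cell and summed per well.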
# HTT aggregate: inhibitors of mutant huntingtin aggregate formation in PC12 cells; Potency, µM (titrated, usually from 46.1 µM), without a hit: at the highest dose activity change, negative = inhibition, hits mostly inhibitors; PC12 HttQ103-GFP aggregates, Acumen cytometry, 40 h; actives 1.1% (n = 220,000); further: on the % scale 0 is the no-effect control and ±100 the full control effect; nearly all actives have a fitted effect of over 60% in size
#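 Aggregate formation scored by laser-scanning cytometer (488 excitation, 500–530 emission) in lysed PC12 cells expressing Q103-GFP after 100 nM tebufenozide induction; library tested in dose series, with ATPLite reagent added in the multiplex.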
# HTT cytoprotect: cytoprotection in Huntington HTT-Q103 PC12 cell model | actives 0.14% (n = 230,000) | PC12 HTT-Q103 induced, cytoprotection, ATP luminescence, 40 h | Potency, µM (highest dose often 56.4 µM), inactives show cytoprotection (ATP increase), usual class: activators | AID 1471; further: % of control where 0% means no effect; nearly all actives have a fitted effect of over 45% in size
#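 Compounds were screened for protection of PC12 cells against cell death after tebufenozide induction (100 nM final) of mutant Huntingtin exon 1 (Q103) fused to GFP.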
# ATXN viability: cell viability loss in ATXN counter-screen | S2 cells (HEK-293 line with an ATXN2-luciferase reporter) viability, CellTiter-Fluor protease fluorescence, 24 h | Potency, µM (series often up to 56.7 µM), usual class: cytotoxic | actives 0.49% (n = 400,000) | AID 651635; further: nearly all actives have a fitted effect of over 40% in size
# HepG2 tox: kills HepG2 cells in TGF-b inhibitor counter-screen | HepG2 CAGA-GFP viability, ATP luminescence, 18 h | Potency, µM (titrated, usually from 46.1 µM), without a hit: at the highest dose activity change, negative = cytotoxicity, most hits filed as cytotoxic | actives 0.76% (n = 410,000) | AID 588856
#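 HepG2 CAGA-GFP cells (1000/well, DMEM with 1% FBS) received compound, then TGF-beta at 500 pg/mL final, and were incubated 18 hours at 37 degrees C. Viability was read by CellTiter-Glo luminescence. Media-only wells were set as complete cell-killing and DMSO as no toxicity.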
# Active calls of the source: *; i = inactive; ? = inconclusive; . = not tested or not shown; [ ] = remark or other dose. The call rests on the fitted dose curve; in most records, active means well fitted curve in the direction sought with a large enough effect; inconclusive means small, poorly fitted or top-dose-only effect, or another doubt; inactive means no such curve, though single readings can be large; an effect the other way counts as inactive or inconclusive. Potency means the concentration at half of the fitted maximal effect.
SMILES,ATXN2 expr inh,TGFb inhibitor,HTT aggregate,HTT cytoprotect,ATXN viability,HepG2 tox
O=C1c2[nH]nc(-c3ccccc3O)c2C(c2ccccc2F)N1Cc1cccnc1 (stereo not drawn),-8%,-15%,.,.,i,-36%
COc1ccc(-c2cn(Cc3ccc(C(=O)c4ccccc4)cc3)nn2)cc1,24%,10µM*,.,.,?,-30%
O=c1[nH]c(Sc2ccc([N+](=O)[O-])cc2[N+](=O)[O-])nc2ccccc12,.,14µM*,.,.,?,11µM*
COCC(=O)Nc1cc(C(=O)N2CCCC(C(C)=O)C2)cc2nc(-c3ccccc3)n(C)c12 (stereo not drawn),.,.,.,.,i,.
C[n+]1c2n(c3ccccc31)N=C(c1cc(C(C)(C)C)c(O)c(C(C)(C)C)c1)CS2,?,6.3µM*,.,.,22µM*,-160%
COc1ccc(-c2ccc(F)cc2)cc1C1C2C=CCC(C)C2C(=O)N1Cc1ccccc1 (stereo not drawn),.,-8%,.,.,.,-1%
CC(C)(C)NC(=O)[C@@H]1C[C@@H]2CCCC[C@@H]2CN1C[C@@H](O)[C@H](Cc1ccccc1)NC(=O)[C@H](CC(N)=O)NC(=O)c1ccc2ccccc2n1,?,?,-34%,-109%,32µM*,-43%
N#Cc1cccc2c1-c1ccccc1/C2=N/NC(N)=O,?,-6%,.,.,?,-5%
CN1C(=O)CC(C)(c2ccccc2)C1=O (stereo not drawn),6%,.,.,.,i,.
Cc1ccccc1-c1nc2c(=O)n(C)c(=O)nc-2n(C)n1,.,0.63µM*,.,.,.,1.1µM*
CCN(CC)S(=O)(=O)c1ccc(NC(=O)c2ccc3c(=O)n4c(nc3c2)CCCCC4)cc1,22µM*,?,.,.,.,-32%
COc1ccc(OCc2cccc(C(=O)NN)c2)cc1,2.2µM*,-3%,1%,.,i,4%
Cc1ccc(Cc2nc(-c3ccccn3)no2)cc1,26%,-6%,7%,-40%,i,-1%
CCC1C(=O)NCCN1Cc1ccc2c(c1)CN(Cc1ccc(OC)c(OC)c1)CCO2 (stereo not drawn),.,.,.,.,i,.
COc1ccc(-n2cc(-c3ccc(OC(F)F)cc3)[n+]3c2CCCCC3)cc1,-13%,-8%,16µM*,-5%[10 µM],i,-15%
COCC1CCCN(Cc2ccc3c(c2)CN(C(=O)c2cccnc2OC)CCO3)C1 (stereo not drawn),.,.,.,.,i,.
O=C(Cc1cccs1)NCCSc1c(-c2ccc(Cl)cc2)[nH]c2ccccc12,?,?,22µM*,.,?,-33%
CN(C)c1ccc(CN2CCC(C(=O)NC(c3ccc(F)cc3)c3ccc4ccccc4n3)CC2)cc1 (stereo not drawn),?,?,.,.,?,-84%
CCc1ccc(/C=C/C(=O)C2C(=O)c3ccccc3C2=O)cc1,?,0%,?,-102%,i,-34%
O=C(O)C1CCN(C(=O)c2ccccc2Cl)CC1,-1%,-10%,11%,6%,i,-4%
CCOc1ccc(C(C)=O)cc1CSC(=N)N,5%,5%,?,-7%[10 µM],i,-5%
CCOc1ccc(S(=O)(=O)NC(=O)c2ccccc2)cc1,-3%,-1%,.,.,i,-15%
CCOC(=O)c1cnc(-n2nc(C)cc2C)nc1NNc1nc(-c2ccccc2)cc(-c2ccccc2)n1,?,-6%,10µM*,32%[10 µM],i,-17%
CCC[C@H](CN[C@@H](CNC)[C@H](C)CC)NCCc1cc(C(F)(F)F)cc(C(F)(F)F)c1,?,16µM*,.,.,.,22µM*
N#C/C(=C\Nc1ccccc1O)c1nc2ccccc2o1,-32%,?,5.6µM*,-27%[10 µM],?,-69%
COc1ccc2cc(C=O)ccc2c1,12%,.,.,.,i,.
CCOc1cc(/C=C2\SC(=S)N(N3CCOCC3)C2=O)ccc1O,.,-7%,4%[9.22 µM],16%[10 µM],i,-11%

# Assay outcomes as filed in PubChem.
